Results filed as inconclusive are left out. Calls of active or inactive are those of the source. How the source made its calls, unless noted: active means hit-call score of the fitted dose curve at least 0.9, where 1 is the maximum; inconclusive means response in the unintended direction; inactive means score below 0.9.
Legend:
[1] = target: Retinoic acid receptor alpha (Homo sapiens) (UniProt P10276); test: ATG_DR5_RAR_CIS: Attagene CIS-FACTORIAL HepG2 Assay for human Retinoic Acid Receptor Alpha (RARE), DR5 submotif (AID 2282934; active means hit-call score of the fitted dose curve at least 0.9, where 1 is the maximum; inactive means score below 0.9); conditions: HepG2 Attagene cis-factorial RARE DR5 reporter, mRNA; actives raise or lower the signal
Sequence of Retinoic acid receptor alpha (Homo sapiens) (P10276 whole entry, looked up): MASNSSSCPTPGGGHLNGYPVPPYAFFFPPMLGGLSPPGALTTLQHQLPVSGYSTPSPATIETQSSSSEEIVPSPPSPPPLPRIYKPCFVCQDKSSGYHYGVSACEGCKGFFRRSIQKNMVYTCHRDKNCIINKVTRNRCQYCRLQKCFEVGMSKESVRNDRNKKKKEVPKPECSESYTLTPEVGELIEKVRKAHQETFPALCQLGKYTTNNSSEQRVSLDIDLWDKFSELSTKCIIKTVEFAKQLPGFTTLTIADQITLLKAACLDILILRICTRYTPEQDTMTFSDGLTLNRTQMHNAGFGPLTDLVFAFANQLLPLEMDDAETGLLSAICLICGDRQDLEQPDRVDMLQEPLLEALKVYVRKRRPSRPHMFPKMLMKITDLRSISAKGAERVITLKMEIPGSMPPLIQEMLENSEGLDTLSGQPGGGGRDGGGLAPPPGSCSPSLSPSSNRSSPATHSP
In short: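 HepG2 cells transiently transfected with multiplexed reporter units under cis (DR5 RARE) promoters, so endogenous transcription factor activity is measured. After 24 h compound exposure, reporter mRNA is quantified by RT-PCR with fluorescent labelling and capillary electrophoresis; bidirectional fitting versus DMSO.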

[2] = ATG_M_19_TRANS: Attagene TRANS-FACTORIAL HepG2 Assay for M19 Transcription Factor (Internal Marker) (AID 2282974); conditions: HepG2 Attagene TRANS-FACTORIAL M19 internal marker reporter
In short: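 HepG2 cells transiently transfected with multiple GAL4-UAS reporter transcription units were exposed to chemicals for 24 h. Reporter mRNA was read by RT-PCR, 6-FAM primer extension, HpaI digestion and capillary electrophoresis; gain of signal fitted relative to DMSO.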

[3] = ATG_GAL4_TRANS: Attagene TRANS-FACTORIAL HepG2 Assay for GAL4 (Internal Marker) (AID 2282976); conditions: HepG2 Attagene TRANS GAL4 internal marker reporter
In short: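 RT-PCR/capillary electrophoresis readout of reporter mRNA. HepG2, transient MRTU transfection (GAL4-UAS reporters), 24 h compound exposure. Background-control endpoint, positive direction vs DMSO baseline.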

[4] = target: Oxysterols receptor LXR-beta (Homo sapiens) (UniProt P55055); test: ATG_LXRb_TRANS: Attagene TRANS-FACTORIAL HepG2 Assay for human Liver X Receptor beta (LXRb) (AID 2282981); conditions: HepG2 Attagene TRANS GAL4-LXRb reporter, mRNA
Sequence of Oxysterols receptor LXR-beta (Homo sapiens) (P55055 whole entry, looked up, the tested form may be a part): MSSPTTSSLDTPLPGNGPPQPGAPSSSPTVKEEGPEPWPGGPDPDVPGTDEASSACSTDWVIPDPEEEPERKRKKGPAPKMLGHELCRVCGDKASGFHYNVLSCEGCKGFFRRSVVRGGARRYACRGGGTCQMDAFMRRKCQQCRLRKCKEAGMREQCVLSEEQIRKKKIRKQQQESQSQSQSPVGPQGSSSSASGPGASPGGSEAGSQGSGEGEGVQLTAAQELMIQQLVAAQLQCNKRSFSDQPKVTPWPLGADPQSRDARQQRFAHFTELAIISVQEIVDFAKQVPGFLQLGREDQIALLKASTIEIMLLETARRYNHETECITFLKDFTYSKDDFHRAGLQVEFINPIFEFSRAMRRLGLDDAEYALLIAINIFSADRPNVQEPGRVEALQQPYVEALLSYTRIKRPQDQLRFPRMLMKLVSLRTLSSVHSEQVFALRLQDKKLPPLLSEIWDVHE
In short: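 In this TRANS format, exogenous chimeric NR-Gal4 protein activity, not endogenous factors, drives reporter expression in transfected human HepG2 cells. Exposure lasted 24 h; reporter mRNA was read by fluorescent capillary electrophoresis.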

[5] = target: Nuclear receptor subfamily 4 group A member 2 (Homo sapiens) (UniProt P43354); test: ATG_NURR1_TRANS: Attagene TRANS-FACTORIAL HepG2 Assay for human Nuclear Receptor Related Protein 1 (NURR1) (AID 2282985); conditions: HepG2 Attagene TRANS reporter, mRNA readout
Sequence of Nuclear receptor subfamily 4 group A member 2 (Homo sapiens) (P43354 whole entry, looked up): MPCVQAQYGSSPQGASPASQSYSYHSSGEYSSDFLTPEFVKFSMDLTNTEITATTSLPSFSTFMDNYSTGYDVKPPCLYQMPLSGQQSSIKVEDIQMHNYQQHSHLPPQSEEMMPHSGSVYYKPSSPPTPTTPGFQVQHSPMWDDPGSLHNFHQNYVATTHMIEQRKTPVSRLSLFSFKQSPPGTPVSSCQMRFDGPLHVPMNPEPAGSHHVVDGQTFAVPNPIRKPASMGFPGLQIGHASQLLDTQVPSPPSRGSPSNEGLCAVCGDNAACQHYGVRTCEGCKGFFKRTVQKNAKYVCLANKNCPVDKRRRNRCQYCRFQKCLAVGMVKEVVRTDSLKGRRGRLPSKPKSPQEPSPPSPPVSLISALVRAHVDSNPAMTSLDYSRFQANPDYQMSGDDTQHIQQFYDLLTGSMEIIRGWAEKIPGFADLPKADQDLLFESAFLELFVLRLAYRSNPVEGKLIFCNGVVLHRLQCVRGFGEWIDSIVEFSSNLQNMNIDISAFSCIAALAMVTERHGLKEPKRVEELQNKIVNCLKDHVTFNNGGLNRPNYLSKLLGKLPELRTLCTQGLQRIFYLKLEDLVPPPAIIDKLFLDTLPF
In short: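 After 24 h chemical dosing, total RNA from transiently transfected HepG2 cells was reverse-transcribed and reporter cDNA PCR-amplified, FAM-labelled and analysed by capillary electrophoresis. Activity fitted in positive direction, DMSO as negative control.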

[6] = target: human RAR-related Orphan Receptor beta (RORb), RORB (gene 6096) (UniProt Q92753); test: ATG_RORb_TRANS: Attagene TRANS-FACTORIAL HepG2 Assay for human RAR-related Orphan Receptor beta (RORb) (AID 2283010)
Sequence of human RAR-related Orphan Receptor beta (RORb), RORB (gene 6096) (Q92753 whole entry, looked up, the tested form may be a part): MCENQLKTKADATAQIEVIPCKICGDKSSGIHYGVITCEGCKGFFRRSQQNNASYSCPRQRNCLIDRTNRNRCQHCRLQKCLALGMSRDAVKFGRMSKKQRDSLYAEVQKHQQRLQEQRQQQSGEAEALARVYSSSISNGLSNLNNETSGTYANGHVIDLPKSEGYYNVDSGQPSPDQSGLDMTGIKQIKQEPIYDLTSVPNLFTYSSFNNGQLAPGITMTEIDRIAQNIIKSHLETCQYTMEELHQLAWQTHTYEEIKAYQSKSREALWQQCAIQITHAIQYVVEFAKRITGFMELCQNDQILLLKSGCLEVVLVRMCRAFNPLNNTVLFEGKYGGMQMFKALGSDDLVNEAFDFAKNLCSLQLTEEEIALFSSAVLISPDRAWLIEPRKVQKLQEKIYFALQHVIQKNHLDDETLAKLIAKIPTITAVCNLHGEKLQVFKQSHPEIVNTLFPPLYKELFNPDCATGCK
In short: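 HepG2 cells transiently transfected with GAL4-UAS reporter units expressing chimeric NR-Gal4 protein; reporter mRNA measured 24 h after dosing by RT-PCR, 6-FAM labelling and capillary electrophoresis. Gain-of-signal fitted relative to DMSO baseline.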

[7] = TOX21_p53_BLA_p2_viability: Viability Assessment in the Tox21 HCT-116 p53 Agonism Beta-lactamase Assay, Phase 2 (AID 2283591);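 further: compound exposure lasted 16 h at 37 °C; actives lower the ATP signal meaning cytotoxicity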
In short: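 HCT-116 p53-bla cells (4000/well) rested 5 h at 37C, then received compounds in DMSO (217-fold dilution) for 16 h at 37C, 5% CO2. After the CCF4 read, CellTiter-Glo was added; ATP luminescence was read after 30 min at room temperature.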

[8] = TOX21_p53_BLA_p3_viability: Viability Assessment in the Tox21 HCT-116 p53 Agonism Beta-lactamase Assay, Phase 3 (AID 2283593);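 further: cells exposed to compound for 16 h before reading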
In short: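 HCT-116 cells (4000/well) rested 5 h at 37C, then got DMSO compounds by pin tool (217-fold dilution) for 16 h at 37C, 5% CO2. After the bla read, CellTiter-Glo was added and luminescence read at 30 min, room temperature.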

[9] = ACEA_ER_AUC_viability: ACEA Biosciences xCELLigence Real-Time Cell Analysis on Estrogen Receptor Agonism for Viability (AID 2283782);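 further: continuous compound exposure with impedance area under curve over 80 h; hit means loss of impedance signal meaning reduced cell growth or viability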
In short: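 T-47D human breast cells in phenol red-free RPMI1640 with 10% charcoal-stripped FBS were dosed with an 8-point 1:4 dilution series from 100 uM top final concentration, in duplicate. Impedance-based growth was followed for 80 h; AUC analysed versus DMSO.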

[10] = ATG_PPRE_CIS: Attagene CIS-FACTORIAL HepG2 Assay for human Peroxisome Proliferator-activated Response Element (PPRE) (AID 2282958; active means hit-call score of the fitted dose curve at least 0.9, where 1 is the maximum; inactive means score below 0.9); conditions: HepG2 PPRE cis-element reporter, Attagene transcription factor profiling; actives raise or lower the signal
In short: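 HepG2 cells transiently transfected with multiplexed cis-element reporter units measure endogenous transcription factor activity. After 24 h compound exposure, reporter mRNA is quantified by RT-PCR, 6-FAM labeling, HpaI digestion and capillary electrophoresis; bidirectional fits are made against DMSO baseline.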

[11] = target: Nuclear receptor subfamily 1 group I member 3 (Homo sapiens) (UniProt Q14994); test: ATG_CAR_TRANS: Attagene TRANS-FACTORIAL HepG2 Assay for human Constitutive Androstane Receptor (CAR) (AID 2282969); conditions: HepG2 Attagene TRANS-FACTORIAL CAR reporter;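 further: activators raise reporter mRNA above DMSO so AC50 marks induction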
Sequence of Nuclear receptor subfamily 1 group I member 3 (Homo sapiens) (Q14994 whole entry, looked up, the tested form may be a part): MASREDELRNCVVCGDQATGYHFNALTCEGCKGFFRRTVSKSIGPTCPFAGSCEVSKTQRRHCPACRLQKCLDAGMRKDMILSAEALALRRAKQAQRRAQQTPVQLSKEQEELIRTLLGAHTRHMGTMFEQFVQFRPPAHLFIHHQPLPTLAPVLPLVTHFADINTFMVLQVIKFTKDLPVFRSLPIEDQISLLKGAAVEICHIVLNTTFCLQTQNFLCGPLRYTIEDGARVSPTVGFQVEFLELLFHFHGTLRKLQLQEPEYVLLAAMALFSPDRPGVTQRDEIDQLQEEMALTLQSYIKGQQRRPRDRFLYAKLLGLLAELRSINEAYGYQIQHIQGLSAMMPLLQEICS
In short: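 HepG2 cells transiently transfected with multiplexed GAL4-UAS reporter units expressing chimeric NR-Gal4 proteins; compound exposure 24 h. Reporter mRNA measured by RT-PCR, 6-FAM labelling, HpaI digestion and capillary electrophoresis; gain-of-signal fitted against DMSO baseline.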

[12] = target: Oxysterols receptor LXR-alpha (Homo sapiens) (UniProt Q13133); test: ATG_LXRa_TRANS: Attagene TRANS-FACTORIAL HepG2 Assay for human Liver X Receptor alpha (LXRa) (AID 2282980); conditions: HepG2 Attagene TRANS reporter, LXRa transactivation
Sequence of Oxysterols receptor LXR-alpha (Homo sapiens) (Q13133 whole entry, looked up, the tested form may be a part): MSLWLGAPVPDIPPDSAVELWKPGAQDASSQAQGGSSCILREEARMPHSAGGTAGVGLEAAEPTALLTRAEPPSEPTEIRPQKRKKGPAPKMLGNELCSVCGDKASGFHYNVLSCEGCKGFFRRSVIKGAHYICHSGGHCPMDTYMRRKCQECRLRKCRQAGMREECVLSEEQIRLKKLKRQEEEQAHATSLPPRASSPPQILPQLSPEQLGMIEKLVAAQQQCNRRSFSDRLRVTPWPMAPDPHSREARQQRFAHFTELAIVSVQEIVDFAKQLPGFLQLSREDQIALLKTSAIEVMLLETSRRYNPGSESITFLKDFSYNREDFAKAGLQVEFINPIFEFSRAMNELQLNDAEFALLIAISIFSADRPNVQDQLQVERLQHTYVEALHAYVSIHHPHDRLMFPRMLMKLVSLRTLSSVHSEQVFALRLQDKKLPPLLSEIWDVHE
In short: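 Read-out: reporter transcript levels by RT-PCR plus capillary electrophoresis, fluorescence intensity. Transiently transfected HepG2, exogenous NR-GAL4 chimera, GAL4-UAS reporters; 24 h compound exposure. Activity = increase over DMSO negative control.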

[13] = target: human Peroxisome Proliferator-activated Receptor delta (PPARd), PPARD (gene 5467) (UniProt Q03181); test: ATG_PPARd_TRANS: Attagene TRANS-FACTORIAL HepG2 Assay for human Peroxisome Proliferator-activated Receptor delta (PPARd) (AID 2283002)
Sequence of human Peroxisome Proliferator-activated Receptor delta (PPARd), PPARD (gene 5467) (Q03181 whole entry, looked up, the tested form may be a part): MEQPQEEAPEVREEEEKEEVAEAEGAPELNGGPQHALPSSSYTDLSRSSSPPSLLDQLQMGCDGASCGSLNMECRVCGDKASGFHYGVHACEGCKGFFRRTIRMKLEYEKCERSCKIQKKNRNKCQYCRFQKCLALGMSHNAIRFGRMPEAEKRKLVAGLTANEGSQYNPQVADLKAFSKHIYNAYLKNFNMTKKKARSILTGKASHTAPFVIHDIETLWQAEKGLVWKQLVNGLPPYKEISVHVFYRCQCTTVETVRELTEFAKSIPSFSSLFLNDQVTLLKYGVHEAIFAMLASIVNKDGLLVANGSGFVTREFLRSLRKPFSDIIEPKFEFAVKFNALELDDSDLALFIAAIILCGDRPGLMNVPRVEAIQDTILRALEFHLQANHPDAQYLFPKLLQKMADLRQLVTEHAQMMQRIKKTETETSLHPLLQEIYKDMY
In short: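 HepG2 cells transiently transfected with multiplexed GAL4-UAS reporter units and exogenous chimeric NR-Gal4 proteins; 24 h compound exposure. Reporter mRNA measured by RT-PCR, 6-FAM labelling, HpaI digestion and capillary electrophoresis; gain of signal versus DMSO.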

[14] = target: human RAR-related Orphan Receptor gamma (RORg), RORC (gene 6097) (UniProt P51449); test: ATG_RORg_TRANS: Attagene TRANS-FACTORIAL HepG2 Assay for human RAR-related Orphan Receptor gamma (RORg) (AID 2283011)
Sequence of human RAR-related Orphan Receptor gamma (RORg), RORC (gene 6097) (P51449 whole entry, looked up, the tested form may be a part): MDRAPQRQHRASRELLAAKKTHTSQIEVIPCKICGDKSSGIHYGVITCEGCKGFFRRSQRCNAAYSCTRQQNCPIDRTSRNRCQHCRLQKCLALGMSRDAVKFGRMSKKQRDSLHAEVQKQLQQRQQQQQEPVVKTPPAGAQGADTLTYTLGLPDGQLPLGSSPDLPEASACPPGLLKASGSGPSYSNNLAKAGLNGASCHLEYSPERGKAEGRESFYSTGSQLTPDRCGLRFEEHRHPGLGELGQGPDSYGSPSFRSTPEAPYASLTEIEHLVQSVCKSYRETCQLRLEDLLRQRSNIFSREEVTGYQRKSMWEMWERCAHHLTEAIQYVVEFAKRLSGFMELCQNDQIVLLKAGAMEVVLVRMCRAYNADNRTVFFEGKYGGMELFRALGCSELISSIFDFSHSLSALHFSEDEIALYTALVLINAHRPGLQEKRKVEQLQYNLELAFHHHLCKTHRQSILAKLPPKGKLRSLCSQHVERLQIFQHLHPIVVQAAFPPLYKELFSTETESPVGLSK
In short: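 Transient MRTU transfection of HepG2 (TRANS format, exogenous NR-Gal4 chimera). 24 h dosing. Total RNA → oligo(dT) RT → PCR → 6-FAM labelling → HpaI cut → CE. Gain vs DMSO.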

[15] = CCTE_Harrill_HTTr_Viability_MCF7: CCTE's 6-hour Cell Viability Assessment for the High-Throughput Transcriptomics (HTTr) Platform, in MCF-7 cells cultured in DMEM + 10% fetal bovine serum, Harrill Lab (AID 2284010; active means hit-call score of the fitted dose curve at least 0.9, where 1 is the maximum; inactive means score below 0.9)
In short: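 MCF-7 cells in DMEM + 10% FBS, 384-well, exposed 6 h to an eight-point dilution series. Membrane integrity scored by high-content imaging of propidium iodide exclusion; bidirectional fit versus DMSO.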

[16] = CCTE_Harrill_HTTr_Apoptosis_MCF7: CCTE's 6-hour Apoptosis Assessment for the High-Throughput Transcriptomics (HTTr) Platform, in MCF-7 cells cultured in DMEM + 10% fetal bovine serum, Harrill Lab (AID 2284011; active means hit-call score of the fitted dose curve at least 0.9, where 1 is the maximum; inactive means score below 0.9)
In short: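 Read-out: CellEvent Caspase 3/7 Green signal by high content imaging, gain-of-signal indicating apoptosis. MCF-7 cells, DMEM + 10% FBS, eight-point dilution series, 6 h exposure. Curves fitted bidirectionally relative to DMSO negative control.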

[17] = target: human Thyroid Receptor alpha (THRa1), THRA (gene 7067) (UniProt P10827); test: ATG_THRa1_TRANS: Attagene TRANS-FACTORIAL HepG2 Assay for human Thyroid Receptor alpha (THRa1) (AID 2283014)
Sequence of human Thyroid Receptor alpha (THRa1), THRA (gene 7067) (P10827 whole entry, looked up, the tested form may be a part): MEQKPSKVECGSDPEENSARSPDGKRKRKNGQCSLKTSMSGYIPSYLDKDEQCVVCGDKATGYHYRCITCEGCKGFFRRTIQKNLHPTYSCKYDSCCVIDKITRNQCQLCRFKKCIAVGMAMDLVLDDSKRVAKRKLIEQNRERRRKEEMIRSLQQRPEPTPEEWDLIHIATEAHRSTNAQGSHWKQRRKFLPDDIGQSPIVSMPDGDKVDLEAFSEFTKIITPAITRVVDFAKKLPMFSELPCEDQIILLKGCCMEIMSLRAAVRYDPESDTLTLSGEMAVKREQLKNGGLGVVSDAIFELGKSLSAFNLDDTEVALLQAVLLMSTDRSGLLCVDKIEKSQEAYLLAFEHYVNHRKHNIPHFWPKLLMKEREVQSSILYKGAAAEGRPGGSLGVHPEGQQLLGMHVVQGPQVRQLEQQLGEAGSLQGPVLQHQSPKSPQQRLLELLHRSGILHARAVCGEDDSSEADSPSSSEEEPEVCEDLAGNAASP
In short: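 Transient HepG2 transfection, NR-Gal4 chimera driving GAL4-UAS reporters; 24 h compound exposure; total RNA, oligo(dT) RT, PCR, fluorescent primer extension, capillary electrophoresis. Upward direction vs DMSO control.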

[18] = target: Bile acid receptor (Homo sapiens) (UniProt Q96RI1); test: ATG_IR1_CIS: Attagene CIS-FACTORIAL HepG2 Assay for human Nuclear Receptor Subfamily 1 Group H Member 4 (NR1H4), IR1 submotif (AID 2282946; active means hit-call score of the fitted dose curve at least 0.9, where 1 is the maximum; inactive means score below 0.9); conditions: IR1 reporter transcription, actives raise or lower the signal
Sequence of Bile acid receptor (Homo sapiens) (Q96RI1 whole entry, looked up): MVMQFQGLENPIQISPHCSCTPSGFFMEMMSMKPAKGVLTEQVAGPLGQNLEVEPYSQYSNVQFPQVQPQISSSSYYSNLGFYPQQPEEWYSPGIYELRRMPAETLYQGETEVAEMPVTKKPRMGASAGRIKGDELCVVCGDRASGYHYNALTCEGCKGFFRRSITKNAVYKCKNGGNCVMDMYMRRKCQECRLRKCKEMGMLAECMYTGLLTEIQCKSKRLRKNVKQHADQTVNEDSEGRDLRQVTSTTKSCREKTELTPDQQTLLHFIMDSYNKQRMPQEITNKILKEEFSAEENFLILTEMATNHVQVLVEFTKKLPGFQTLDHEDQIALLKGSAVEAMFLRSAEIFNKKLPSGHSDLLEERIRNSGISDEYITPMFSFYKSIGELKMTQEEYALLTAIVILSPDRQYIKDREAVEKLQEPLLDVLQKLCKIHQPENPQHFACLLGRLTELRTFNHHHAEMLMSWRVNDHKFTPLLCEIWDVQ
In short: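 Transient MRTU transfection, HepG2; 24 h dosing; RNA → RT-PCR → 6-FAM primer extension → HpaI digest → capillary electrophoresis fluorescence. Gain/loss of signal fitted relative to DMSO.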

[19] = ATG_M_32_TRANS: Attagene TRANS-FACTORIAL HepG2 Assay for M32 Transcription Factor (Internal Marker) (AID 2282984); conditions: HepG2 Attagene TRANS M32 internal marker reporter;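 further: transcript level of a background control reporter unit measured by RT-PCR and capillary electrophoresis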
In short: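 Human hepatoma HepG2, transient MRTU transfection, 24 h treatment. RNA → RT-PCR → fluorescent primer extension → HpaI digest (2 h, 37 C) → CE. Positive-direction fit vs DMSO.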

[20] = TOX21_p53_BLA_p4_viability: Viability Assessment in the Tox21 HCT-116 p53 Agonism Beta-lactamase Assay, Phase 4 (AID 2283597);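 further: hits lower the luminescence signal meaning cytotoxicity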
In short: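 We seeded HCT116 p53 reporter cells at 4000/well and waited 5 h. We then added compounds in DMSO at a 217-fold dilution and incubated for 16 h. Viability was read as CellTiter-Glo luminescence after 30 min at RT.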

Measured: AC50

Cc1ncc(C[n+]2csc(CCO)c2C)c(N)n1
inactive: [1] | [2] | [3] | [4] | [5] | [6] | [7] | [8] | [9]

CC(=O)C=Cc1ccccc1
not listed: [1] | [7] | [8] | [17] | [18] | [19] | [20]
inactive: all other assays above

CCNCC
inactive: [10] | [2] | [3] | [4] | [14] | [17]

CNC(=N[N+](=O)[O-])NCC1CCOC1 (stereo not drawn)
inactive: [18] | [2] | [3] | [19] | [6] | [14] | [20] | [15] | [16]

N#Cc1cc(I)c(O)c(I)c1
inactive: [1] | [11] | [2] | [3] | [4] | [19] | [17] | [7] | [8] | [15] | [16]

CC(Cc1ccc(C(C)(C)C)cc1)CN1C[C@@H](C)O[C@@H](C)C1 (stereo partly drawn)
active: [5] 33.4 µM | [8] 46.1 µM | [9] 89.5 µM
not listed: [1] | [3] | [13] | [14] | [19]
inactive: all other assays above

CC(C)CCCCCCCOC(=O)c1ccccc1C(=O)OCCCCCCCC(C)C
inactive: [18] | [2] | [3] | [19] | [6] | [14] | [17] | [9] | [15] | [16]

O=P(O)(Oc1ccccc1)Oc1ccccc1
inactive: [18] | [11] | [3] | [12] | [4] | [5] | [17] | [7] | [9]

CCCCCc1cc(O)cc(O)c1
inactive: [19] | [5] | [13] | [17]
active: [18] 155 µM | [10] 19.8 µM

CCC(C)c1cc([N+](=O)[O-])cc([N+](=O)[O-])c1OC(=O)C=C(C)C (stereo not drawn)
inactive: [11] | [3] | [5] | [13] | [7] | [8]
active: [18] 26.5 µM | [20] 13.2 µM

C#CC1(O)CCCCC1
inactive: [1] | [3] | [19] | [5] | [6] | [14] | [20]
active: [9] 61.7 µM

Nc1ccc([N+](=O)[O-])cc1N
active: [9] 50 µM
not listed: [2] | [7] | [11] | [15] | [16] | [17] | [18]
inactive: all other assays above

O=S(=O)(O)O
inactive: [4] | [5] | [17] | [15] | [16]
active: [9] 6.09 µM

Source: PubChem BioAssay (EPA / NIEHS)
